Screening data: PubChem, several laboratories
An excerpt weighted towards active compounds, which were near 32% of everything screened.
PostGolgi yeast: growth inhibition of a yeast mutant, post-Golgi transport screen; post-Golgi transport phenotypic cell assay; inhibition, % at 10 µM; 98,000 compounds, 0.9% hits;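 note: yeast cells grown in 1536-well plates; yeast grown about 18 h at 30C before absorbance read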
CYP2C19 inh: human CYP2C19 inhibition. inhibition, % at 5 µM. CYP2C19 Supersomes, luciferin-H EGE luminescence, 30 min. P33261. AID 778. 96,000 compounds, 21% hits;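 active = CYP2C19 inhibition above a set limit at 5 µM in the primary screen, cut at about 50% in these data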
Target sequence (P33261 whole entry, looked up): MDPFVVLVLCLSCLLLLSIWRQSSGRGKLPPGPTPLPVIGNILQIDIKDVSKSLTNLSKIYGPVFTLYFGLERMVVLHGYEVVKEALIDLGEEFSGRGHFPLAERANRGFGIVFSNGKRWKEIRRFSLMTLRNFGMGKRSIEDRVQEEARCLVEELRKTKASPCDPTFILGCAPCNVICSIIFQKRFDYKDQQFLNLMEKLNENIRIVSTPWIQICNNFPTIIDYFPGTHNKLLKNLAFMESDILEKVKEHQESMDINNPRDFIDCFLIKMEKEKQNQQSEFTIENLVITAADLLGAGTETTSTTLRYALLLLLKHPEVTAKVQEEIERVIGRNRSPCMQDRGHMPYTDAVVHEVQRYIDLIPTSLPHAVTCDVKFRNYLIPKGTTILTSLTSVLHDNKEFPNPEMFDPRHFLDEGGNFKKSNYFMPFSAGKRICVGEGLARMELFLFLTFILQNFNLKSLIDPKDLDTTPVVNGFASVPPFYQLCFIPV
CYP2C9 act: activators of human CYP2C9. activation factor at 5 µM. recombinant CYP2C9, luciferin-H conversion, luminescence; stronger effect = higher value; factor 1 = untreated enzyme, 0 = blocked. AID 1024. 96,000 compounds, 1.4% hits;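 active = activation factor of 2 or more for CYP2C9 at a 5 µM dose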
PostGolgi ctrl: growth of the yeast control strain, post-Golgi counter-screen; efflux-deficient yeast background strain, growth absorbance A615, 16 h; inhibition, % at 10 µM; 98,000 compounds, 5% hits
CYP2C19 activ: cytochrome P450 2C19 (human) activation; P33261; activation factor at 5 µM; recombinant CYP2C19, luciferin-H EGE luminescence; stronger effect = higher value; 0 = fully inhibited enzyme, 1 = untreated enzyme; 96,000 tested, under 10 active;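 active = activation factor of at least 2 at 5 µM in the primary screen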
CYP2C9 inh: blocks human cytochrome P450 2C9; P11712; inhibition, % at 5 µM; CYP2C9 Supersomes, luciferin-H conversion, luminescence; 96,000 compounds, 20% hits; AID 777;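 active = blocking of liver enzyme CYP2C9 beyond about 50% at 5 µM, limit read from the data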
Numbers stand for hits; . = inactive; / = no result shown. Cut-off read from the data, not from the text of the source, unless noted: active = inhibition above about 30%; inactive = the rest.

SMILES	PostGolgi yeast	CYP2C19 inh	CYP2C9 act	PostGolgi ctrl	CYP2C19 activ	CYP2C9 inh
CCn1c(SCC(=O)NC(C)c2ccccc2)nc2ccccc21 (stereo not given)	.	53.9	.	.	.	.
Cn1c(=O)c2c(nc(CN3CCN(C(=O)c4ccco4)CC3)n2CCCc2ccccc2)n(C)c1=O	.	.	.	32	.	85
CC(=O)N1CCc2cc(S(=O)(=O)CCC(=O)NCc3cccs3)ccc21	.	.	.	.	.	.
CCOC(=O)N1CCN(Cc2nc3c(c(=O)n(C)c(=O)n3C)n2CCCc2ccccc2)CC1	.	.	.	.	.	70
CCOc1ccc(Cc2nc(C)c(CC(=O)N3CCOCC3)c(=O)[nH]2)cc1	.	.	.	.	.	.
Cc1nc2nc(C)c(CCC(=O)N3CCOCC3)c(C)n2n1	.	.	.	.	.	.
CCOC(=O)Cn1c(CN(Cc2ccccc2)Cc2ccccc2)nc2c1c(=O)n(C)c(=O)n2C	.	83.3	.	.	.	98.9
O=C(COC(=O)c1cccs1)NCc1ccco1	/	70	.	/	.	.
CC1(C)CN=C(NC2CCCCC2)S1	.	.	.	.	.	.
CS(=O)(=O)N(Cc1ccccc1)c1ccccc1C(=O)N1CCN(c2ccccc2)CC1	.	94	.	.	.	72
CC(=O)N1CCN(S(=O)(=O)c2ccc(C)cc2)C1c1ccc(N(C)C)cc1 (stereo not given)	.	.	.	.	.	.
COc1cccc(Cn2nnc(C(=O)Nc3cc(C)ccc3OC)c2N)c1	.	.	.	.	.	.
CCOc1ccc2nc(SCC(=O)c3cccs3)sc2c1	.	55	.	.	.	.
CCCCc1n[nH]c2c1/C(=N/O)CC(c1ccccc1)C2 (stereo not given)	.	.	.	.	.	.
CCCOC(=O)C1C2C=CC(C2)C1C(=O)OCC(=O)c1ccccc1 (stereo not given)	.	91.1	.	.	.	74.7
COC(=O)c1ccc(N=C2S/C(=C\c3cc(C)n(-c4cccnc4)c3C)C(=O)N2C)cc1	.	/	/	32.3	/	/
O=C(CSc1nnc(COc2ccccc2)n1-c1ccccc1)c1ccccc1	.	.	.	.	.	.
COc1ccc(-n2c(C)cc(C(=O)Cn3nnc4ccccc4c3=O)c2C)cc1	.	60	.	.	.	83
Cc1csc2ncc(C(=O)NC(C)c3ccccc3)c(=O)n12 (stereo not given)	.	.	.	.	.	.
Clc1cccc(-c2nnc3sc(-c4ccc5c(c4)OCO5)nn23)c1	/	.	.	/	.	.
Cc1ccccc1-n1ncc2c(SCC(=O)NCc3cccs3)ncnc21	.	.	.	.	.	.
CCCCn1c(CN2CCN(C(=O)OCC)CC2)nc2c1c(=O)[nH]c(=O)n2C	.	.	.	.	.	.
COc1cccc(C(=O)Oc2cc(N)n(S(=O)(=O)c3ccc(C)cc3)n2)c1OC	.	.	.	.	.	76
O=C(CSc1nnc(CNC(=O)c2cccs2)o1)NCCc1ccccc1	.	/	/	.	/	/
COc1ccc(N2CCN(C(=O)c3ccc(-n4nc(C)cc4C)cc3)CC2)cc1	.	.	.	.	.	.
SMILES	PostGolgi yeast	CYP2C19 inh	CYP2C9 act	PostGolgi ctrl	CYP2C19 activ	CYP2C9 inh
CCN(CCCNC(=O)CCCN1C(=O)COc2ccc(C)cc21)c1cccc(C)c1	.	50	.	.	.	58
CC(=O)C1(C)OC(N)=C(C#N)C(c2ccccc2)C1(C#N)C#N (stereo not given)	.	.	.	.	.	.
S=C(NCc1cccs1)Nc1cccc(Cl)c1	.	62	.	.	.	.
COC(=O)c1ccc(CSc2nnc3sc4ccccc4n23)o1	.	.	.	.	.	.
O=C(CCN1CCN(Cc2ccccc2)CC1)Nc1cccc(Cl)c1	.	.	.	.	.	54
Cc1ccc(NC(=O)c2cc([N+](=O)[O-])ccc2NCc2cccnc2)cc1	.	83.3	.	.	.	90.9
Cc1cc(=O)oc(C)c1C(=O)OCC(=O)c1ccccc1	.	.	.	.	.	.
CCOC(=O)CNC(=O)C(Cc1ccccc1)NS(=O)(=O)c1cccs1 (stereo not given)	.	.	.	.	.	.
Cc1ccc(C(=O)Nc2ncc3c(Cl)cccc3n2)cc1	.	.	.	.	.	.
Cc1ccc(C)c(S(=O)(=O)N2CCN(CC(=O)NC(=O)NCc3ccccc3)CC2)c1	.	.	2.2	.	.	.
